A short description of test [1]: E. coli DRC41 culture turbidity changes, primary screen, E. coli filamentation inducer project, strain DRC41, OD650, 48 h (AID 1152).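 Also: E. coli MC1000 strain DRC41 lacking acrAB efflux pump and sulA.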 The following applies: E. coli DRC41 (acrAB sulA), higher = more signal, called active from +8 up or from −8 down.
Test [2] can be described thus: small-molecule binders of probe aLefty1, primary screen, biochemical, small-molecule microarray, 635/667 nm fluorescence (AID 1153).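 Also: score merges spot fluorescence with signal-to-noise ratio from the scanned slide images.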 The following applies: higher = more signal.
Test [3] is described as follows: PSAC antagonists in infected red cells, primary screen, cell-based, P. falciparum Indochina, OD700, 1 h (AID 1154). The following applies: P. falciparum Indochina infected RBC osmotic lysis, higher = more signal, called active from +8 up or from −8 down.
The nature of test [4]: PSAC antagonists in infected red cells, primary screen, cell-based, P. falciparum Indochina, OD700, 2 h (AID 1155).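 Also: lysis reports solute entry through the parasite surface anion channel PSAC; channel blockers reduce lysis of infected cells.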 The settings on record: P. falciparum Indochina infected erythrocytes, osmotic lysis OD700; higher = more signal, called active from +8 up or from −8 down.
Test [5] is described as follows: osmotic lysis modulators in infected erythrocytes, primary screen, PSAC antagonist project, cell-based, P. falciparum Indochina, OD700, 3 h (AID 1156). The following applies: higher = more signal, called active from +8 up or from −8 down.
The nature of test [6]: PSAC antagonists in infected red cells, primary screen, cell-based, P. falciparum Indochina, OD700, 18 h (AID 1157). The following applies: P. falciparum Indochina infected erythrocytes, osmotic lysis OD700, 18 h; higher = more signal, called active from +8 up or from −8 down.
Test [7] can be described thus: modulators of S6 phosphorylation in cells, primary screen, cell-based, A549, cytoblot, luminescence, serum-stimulated (AID 1158).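 Also: serum-stimulated A549 lung adenocarcinoma cells; signal is phosphorylated S6 detected by cytoblot immunostaining with HRP secondary.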 The following applies: A549 phospho-S6 cytoblot, 5 h, higher = more signal.
Test [8] addresses NADPH oxidase 2 (Homo sapiens) (UniProt P04839). The test is described as follows: NOX2-dependent H2O2 signal modulators, primary screen, NOX inhibitor project, cell-based, HEK293-NOX2, PMA-stimulated, Amplex Red fluorescence (AID 1159). Also: test concentration not given here. The settings on record: 45 min, higher = more signal, called active from +8 up or from −8 down.
Test [9] has as its target NADPH oxidase 4 (Homo sapiens) (UniProt Q9NPH5). The test is described as follows: NOX4-dependent H2O2 signal modulators, primary screen, NOX inhibitor project, cell-based, HEK293-NOX4, tetracycline-induced, Amplex Red fluorescence (AID 1160). The following applies: 45 min, higher = more signal, called active from +8 up or from −8 down.
Test [10] concerns the target NADPH oxidase 5 (Homo sapiens) (UniProt Q96PH1). Briefly: NOX5-dependent H2O2 signal modulators, primary screen, NOX inhibitor project, cell-based, HEK293-NOX5, Amplex Red fluorescence (AID 1161). The settings on record: HEK293-NOX5, ionomycin, 45 min, higher = more signal.

“And” between values parts separate entries of the source, which are not always exact repeats. Equal entries are not always repeated. The source made the active and inactive calls.

NADPH oxidase 2 (Homo sapiens), sequence (P04839 whole entry, looked up): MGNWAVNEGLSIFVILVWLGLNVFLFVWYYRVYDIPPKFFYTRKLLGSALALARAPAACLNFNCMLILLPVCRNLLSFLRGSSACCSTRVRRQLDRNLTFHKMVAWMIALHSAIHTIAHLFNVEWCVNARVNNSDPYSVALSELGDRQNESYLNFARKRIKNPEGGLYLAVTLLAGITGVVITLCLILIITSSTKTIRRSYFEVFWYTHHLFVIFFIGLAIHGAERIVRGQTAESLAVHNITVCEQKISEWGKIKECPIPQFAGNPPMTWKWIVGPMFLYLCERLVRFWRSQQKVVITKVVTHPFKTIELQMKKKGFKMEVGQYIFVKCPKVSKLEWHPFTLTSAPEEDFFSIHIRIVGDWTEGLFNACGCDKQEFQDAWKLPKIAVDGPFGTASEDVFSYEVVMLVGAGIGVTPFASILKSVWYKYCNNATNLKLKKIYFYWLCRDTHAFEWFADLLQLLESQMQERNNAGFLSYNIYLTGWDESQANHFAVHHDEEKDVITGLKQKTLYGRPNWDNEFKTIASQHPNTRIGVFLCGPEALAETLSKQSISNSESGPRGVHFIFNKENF
NADPH oxidase 4 (Homo sapiens), sequence (Q9NPH5 whole entry, looked up): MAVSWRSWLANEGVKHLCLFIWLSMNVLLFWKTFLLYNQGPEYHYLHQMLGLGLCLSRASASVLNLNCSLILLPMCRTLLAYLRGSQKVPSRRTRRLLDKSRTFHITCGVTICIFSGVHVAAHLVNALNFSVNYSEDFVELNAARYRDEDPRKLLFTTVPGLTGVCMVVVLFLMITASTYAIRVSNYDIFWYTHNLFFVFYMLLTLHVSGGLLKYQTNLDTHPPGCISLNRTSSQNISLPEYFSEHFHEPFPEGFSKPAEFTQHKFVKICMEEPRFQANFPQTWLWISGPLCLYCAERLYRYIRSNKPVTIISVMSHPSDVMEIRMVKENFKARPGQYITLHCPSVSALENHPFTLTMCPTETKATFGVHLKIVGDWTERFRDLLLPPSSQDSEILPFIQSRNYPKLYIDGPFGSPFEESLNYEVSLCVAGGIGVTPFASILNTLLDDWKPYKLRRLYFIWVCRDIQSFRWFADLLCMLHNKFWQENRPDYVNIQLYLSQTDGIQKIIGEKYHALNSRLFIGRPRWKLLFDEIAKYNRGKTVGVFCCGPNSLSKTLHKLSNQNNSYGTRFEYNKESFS
NADPH oxidase 5 (Homo sapiens), sequence (Q96PH1 whole entry, looked up): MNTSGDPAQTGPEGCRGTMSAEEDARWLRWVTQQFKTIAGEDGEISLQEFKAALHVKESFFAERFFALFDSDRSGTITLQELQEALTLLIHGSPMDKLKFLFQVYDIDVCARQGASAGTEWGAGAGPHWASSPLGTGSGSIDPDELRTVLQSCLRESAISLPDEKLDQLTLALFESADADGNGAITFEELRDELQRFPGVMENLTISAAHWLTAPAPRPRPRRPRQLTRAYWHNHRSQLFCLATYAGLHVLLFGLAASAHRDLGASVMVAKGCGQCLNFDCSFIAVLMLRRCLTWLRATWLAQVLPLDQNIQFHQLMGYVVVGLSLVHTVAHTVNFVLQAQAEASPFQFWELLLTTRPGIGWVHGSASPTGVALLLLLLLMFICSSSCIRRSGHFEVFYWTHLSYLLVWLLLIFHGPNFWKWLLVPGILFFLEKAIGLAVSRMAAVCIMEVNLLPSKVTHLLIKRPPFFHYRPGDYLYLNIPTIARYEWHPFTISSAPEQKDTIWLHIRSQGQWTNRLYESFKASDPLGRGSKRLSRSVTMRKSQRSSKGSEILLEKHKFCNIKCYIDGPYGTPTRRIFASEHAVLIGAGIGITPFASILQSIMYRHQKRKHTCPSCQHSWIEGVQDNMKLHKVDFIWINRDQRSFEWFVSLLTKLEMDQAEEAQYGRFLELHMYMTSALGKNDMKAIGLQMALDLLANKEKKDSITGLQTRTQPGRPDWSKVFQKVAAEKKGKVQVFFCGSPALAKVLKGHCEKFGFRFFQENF

For `C=CCN(C(=O)C(c1cccs1)N(C(=O)/C=C\C(=O)O)c1c(Cl)cccc1CO)c1ccc(OC)cc1` (stereo not given), the z-score in test [1] was 1.42 (inactive) and -0.536 (inactive); in test [3], -0.363 (inactive) and 2.52 (inactive); in [4], -1.53 (inactive) and 0.102 (inactive); in test [5] it was -0.806 (inactive) and -0.455 (inactive); in [6], -1.39 (inactive) and 0.0841 (inactive); in [7] it was 0.312 and 0.429. In addition, the z-score in [8] was -0.102 (inactive) and -0.012 (inactive); in test [9] it was -1.08 (inactive) and -1.05 (inactive); in test [10] it was 0.145 and 0.141. Also, the composite z-score in [2] was 0.188 and 0.207.
`C[C@@H](ON=C1[C@H]2CCn3c(=O)n(-c4ccccc4)c(=O)n3[C@H]2[C@H](O)[C@@H]2O[C@H]12)c1cn([C@H](CO)Cc2ccccc2)nn1`: the z-score in [1] was 0.328 (inactive); in test [3], 0.508 (inactive); in test [4] it was 0.461 (inactive); in [5], 0.373 (inactive); in test [6], 0.367 (inactive); in test [7], 0.164. In addition, the values for the z-score in test [8], in [9] and in [10] were -0.622 (inactive), -0.268 (inactive) and 0.259, respectively. Also, in test [2], the composite z-score was -0.049.
Regarding `C=C[C@H](OC)[C@@H](O)c1ccc(O)c(F)c1`, the z-score is -0.809 (inactive) and 0.573 (inactive) in [1]; -0.0463 (inactive) and 0.351 (inactive) in test [3]; 0.125 (inactive) and 0.702 (inactive) in test [4]; -0.389 (inactive) and -0.0295 (inactive) in [5]; -0.138 (inactive) and 0.403 (inactive) in test [6]; -0.141 and 0.723 in test [7]. In addition, the z-score in test [8] was -1.01 (inactive) and -0.872 (inactive); in test [9], -0.137 (inactive) and -0.407 (inactive); in [10], 0.0933 and -0.503. Moreover, in [2], the composite z-score is -0.266 and -0.148.
Take `C=C[C@@H](C)[C@H](O)c1ccc(O)c2ccccc12`: the z-score in test [1] was 0.687 (inactive) and 0.0364 (inactive); in test [3], 1.57 (inactive) and 1.31 (inactive); in test [4], 0.651 (inactive) and 0.739 (inactive); in test [5] it was -0.198 (inactive) and -0.13 (inactive); in [6], 0.795 (inactive) and 0.599 (inactive); in test [7], 0.166 and 0.217. The z-score in [8] is -4.9 (inactive) and -4.75 (inactive); in test [9], -0.696 (inactive) and -0.723 (inactive); in test [10] it was 1.07 and 1.48. The composite z-score in [2] is -0.313 and -0.104.
For `COC(=O)CC=C[C@@H](C)[C@@H](CO)NS(=O)(=O)c1ccc(C)cc1`, the z-score in test [1] was -0.242 (inactive) and 0.0668 (inactive); in [3], -0.577 (inactive) and 5.54 (inactive); in test [4], -0.08 (inactive) and 1.47 (inactive); in test [5], 0.245 (inactive) and 0.644 (inactive); in test [6] it was -0.145 (inactive) and 1.05 (inactive); in test [7], -0.244 and 0.392. For the same compound, the z-score was -0.132 (inactive) and 0.154 (inactive) in test [8]; -0.00804 (inactive) and 0.453 (inactive) in test [9]; -0.00181 and 0.301 in test [10]. Further, the composite z-score in test [2] was -0.0971 and -0.148.
`C=CCN(C(=O)C(c1cccs1)N(C(=O)/C=C\C(=O)O)C(C)(C)CO)C(C)(C)C` (stereo not given): the z-score in test [1] is 2.48 (inactive) and 1.85 (inactive); in test [3] it was -0.534 (inactive) and -0.537 (inactive); in test [4] it was -1.13 (inactive) and -0.574 (inactive); in test [5] it was -0.936 (inactive) and -0.092 (inactive); in test [6], -1.37 (inactive) and -0.725 (inactive); in test [7] it was 1.6 and 0.974. Further, the z-score in test [8] is -0.192 (inactive) and -0.0748 (inactive); in [9], -0.755 (inactive) and -0.588 (inactive); in test [10], 0.163 and 0.51. The composite z-score in test [2] was -0.0647 and -0.103.
For the compound `CO[C@H]1COC(=O)[C@H](C)NC(=O)CC=C[C@@H](C)[C@H](OC)COC(=O)CC=C[C@@H]1C`, the z-score in test [1] was 0.343 (inactive); in [3], -0.0029 (inactive); in [4] it was 0.147 (inactive); in test [5], 0.597 (inactive); in test [6], -0.0165 (inactive); in test [7], -0.248. Further, the z-score was 1.45 (inactive) in test [8], -1.65 (inactive) in test [9] and -0.796 in [10]. This compound came in with a composite z-score in test [2] of -0.149.
On to `C=CCN(CCCCC)C(=O)C1N(c2c(Cl)cccc2CO)C(=O)C2C(C(=O)O)C3C=CC21O3` (stereo not given), for which the z-score in test [1] was -0.281 (inactive) and -0.118 (inactive); in test [3], 1.02 (inactive) and 0.766 (inactive); in test [4], 0.078 (inactive) and 0.573 (inactive); in test [5], 0.418 (inactive) and 0.0852 (inactive); in test [6] it was 0.188 (inactive) and -0.058 (inactive); in [7], 0.0308 and 0.765. Besides, the z-score was 0.871 (inactive) and 0.757 (inactive) in [8]; -1.02 (inactive) and -1.22 (inactive) in test [9]; -0.554 and -0.2 in test [10]. Further, the composite z-score in test [2] is -0.313 and 0.0547.

For the origin of these results see PubChem BioAssay.
